# Data published in the supplement of paper PMC11417369.
# ± gives the standard deviation of the averaged measurements. Whole data set: some 25,000 sequences, median “ln(normalized median fluorescence intensity)” near 7.9, cut for the highest 2% near 11. Many of the other results were omitted from the sample, so the highest values are more common in it than they were.
# Tested on: PfAP2-I AP2 domain 3 (GST-tagged)
# Experiment: gcPBM binding intensity (ln(normalized median fluorescence intensity)); higher = stronger DNA binding
# Procedure, shortened: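 Binding intensity values are the highest Masliner-normalised natural-log median intensity among replicate spots of either probe orientation. The binding step lasted 1 h in 1× PBS with 1% milk, 0.2 mg/ml BSA, 0.5% salmon testes DNA and 0.03% Triton X-100, using GST-tagged P. falciparum DNA-binding domains expressed in E. coli on an Agilent 4 × 180k array of primer-extended double-stranded 36-bp intergenic genomic probes plus negative controls. Alexa488 anti-GST antibody and a 488 nm scan detected bound protein.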
row,Sequence,gcPBM binding intensity (ln)
1,CTATTATCGGTTCCTACACACAAATATATATGTCTA [CACACA_site3579],8.1 ± 0.57
2,TTTTTGTAAAATAAACGTACAAAACAATTGTTCATT [XGTACX_site6537],7.82 ± 0.4
3,TAATATATATATATGGTGCATTTAATTTATATATAA,11.2 ± 0.74
4,TAAATGAAAATATGTACACACTTGAAAACTTTTATG [CACACA_site7388],7.84 ± 0.45
5,TTTTTTCAATTTTTTTTAAATAAACCACAAAAAAAA [CACACA_negctrl_site1701],7.74 ± 0.49
6,TTATTTATTTATATAGTGCAATAAACACATAAATAG,10.8 ± 0.47
7,TATTTGTATAAATAAAAATAATATATATCAAATAAC [CACACA_negctrl_site218],7.57 ± 0.55
8,TATGTATAAATATATGCACACATATATATATTTATA [CACACA_site9150],8.85 ± 0.26
9,TTCCTTTGTTGTCGTTGTACTTATATGGTTATAATT [XGTACX_site3082],8.29 ± 0.64
10,GGAGAATAGTGGAAAACACACACGTTTGAGATATGG [CACACA_site1168],7.92 ± 0.91
11,TATAATAATATTATAGTGCATATTATTTATATATAA [GTGCAC_site9820],9.72 ± 0.16
12,AATTTTTTTTTTAGACGTACAAGAAAAAACAAAAAA [XGTACX_site4990],8.15 ± 0.55
13,TACAAATATATAAAATGTACATATATATACATATTA [XGTACX_site3029],7.46 ± 0.27
14,ATTTTTTTTTTTTTTTTGGGGGGGTATACTTTTAAA [CACACA_negctrl_site1020],11.6 ± 0.4
15,CAGGTGCACTATATTACACACGCTTCTTTTTTTTTA [CACACA_site2069],11.7 ± 0.59
16,ACCAATAAATATTTGGTGCATACATATATATATATA,10.31 ± 0.064
17,AAATAATATTGAAAAGTGCATATTTTTGTTGATATA,9.15 ± 0.21
18,AAATATAAAGTGCACACACACAAAAAAAGAAAAAAA [CACACA_site6452],10.2 ± 0.36
19,TTTTTTTTTTTTTTTGCACACTTAAATTTGGTGGCT [CACACA_site5319],9.54 ± 0.16
20,TAATAATTATTGCACGCACACAAAAACCTATAGATT [CACACA_site2931],11 ± 0.67

row,Sequence,gcPBM binding intensity (ln)
1,TGAAAAATATAAGGTTGTACTTACATCGGGAATAAT [XGTACX_site4701],8.05 ± 0.55
2,CAATTTATTATATATGTGCACATATAATTTTACAAA,9.59 ± 0.24
3,TATGAACTTTTGGGGGTGCCTTAAAATGTATATTCT,11.2 ± 0.53
4,AATTTAATATAATGCACACATAAAAAAAAAATCAAA [CACACA_site1],10.9 ± 0.65
5,AAAAAAAATTATGAAGTGCATTAGTGAATTTGATTG,10.9 ± 0.3
6,TATTATGACTTAAGTTGTACTGTTGAAAGAAGAAAA [XGTACX_site2985],7.88 ± 0.53
7,TATGGATAAATAAATACACACATAAATTTAAATATA [CACACA_site1282],7.57 ± 0.61
8,AATTAAATTACTTATACACACATAAAATGTCTGTAT [CACACA_site997],7.76 ± 0.34
9,ATTTTATGAAATGTTGCACACAAAAAACAACATGTT [CACACA_site8408],8.95 ± 0.092
10,CTCTATAAATGCTGCACACACATTTAATTATTTAAG [CACACA_site2582],9.045 ± 0.064
11,TGTATAATATTTGGTGCACACAAATTAACAACTGTT [CACACA_site9245],11.1 ± 0.54
12,AAATATATATAAAACTCACACATTATCTTATAACCA [CACACA_site5268],7.83 ± 0.23
13,TAACTTAATATTAATGCACACAATTTATATATATAT [CACACA_site3903],11.3 ± 0.38
14,GGAAATAATATTATTACACACCAAAATGTATAAAAA [CACACA_site4036],8.36 ± 0.85
15,CAAGTATTAATTATGTGTACATATATATATATATAT [XGTACX_site5311],9.36 ± 0.23
16,AAAAAAAAAAAAAGGTGTACATGCAAAATAAATTCT [XGTACX_site4592],8.56 ± 0.35
17,TTTTTTTTTTATTGTACATGCAAAAAATTCCACACA [TGCATGCA_site279],8.31 ± 0.32
18,AGTAATTATTTTAGAGTGCATAGTTTTTTAATAAAT,9.54 ± 0.18
19,TTAATATATTATCTGGTGCATAAACACGTTATACCT,11.3 ± 0.64
20,AAGAGAGAGAAATATGCACACATAAGGGAAATAAAT [CACACA_site8300],8.895 ± 0.049

row,Sequence,gcPBM binding intensity (ln)
1,GTAATATCAATATAAAGTACACACTATAGTATGTAT [XGTACX_site4714],7.66 ± 0.49
2,TATTACAAATATGGCACACATATATATATATATATT [CACACA_site3268],8.69 ± 0.2
3,TAAATAGTTATAAAAGTGCAAAAAAAAAAAAAAAAA [GTGCAC_site9550],10.1 ± 0.53
4,AAAAAAAAAATTTAGGTGCATACAAATAAATTATAT [GTGCAC_site9521],10.2 ± 0.48
5,TTAAAAAATATATGCGTGCACTAATATTTCATATGC,11.5 ± 0.2
6,TTTTCTTAAAAAATCAAACACACATATATATATACA [CACACA_site2297],7.6 ± 0.51
7,TCGTTATCCATCTTCACACATATATATAGTAATATA [CACACA_site5492],8.27 ± 0.49
8,TATATAATAATTTAGAGTACTGATAAAATATTCCAT [XGTACX_site6200],7.55 ± 0.47
9,GGAAACCCTCCCAAATGTACTTTTATAAAAAAATAC [XGTACX_site5502],8.2 ± 0.6
10,TTATGTTCTTAATGCACACTTATAAGTATCTTATAA [CACACA_site1394],10.99 ± 0.028
11,ATACTATTTAAATGGGTGCTAAAAATAACAAAAATT,9.65 ± 0.085
12,TATATTATTAATTAAGCACACATTATTTTTATAATA [CACACA_site3982],8.54 ± 0.3
13,ATATATATATATTTCGCACACATAATCTTATTAAAT [CACACA_site2579],9.22 ± 0.31
14,TTCATTAAATAGAACAAAATAATAATATAACAACAA [GTGCAC_negctrl_site116],7.74 ± 0.53
15,TTTTCTTGGTTCAGTGTGCACTTATATATATATATA,10.3 ± 0.2
16,ACTTATTTCGATATGTGTACTTAATATATATATTTA [XGTACX_site6616],7.89 ± 0.39
17,TATAAACCTTTTTGCACGCACACAAAAAAAAAATAA [CACACA_site168],9.99 ± 0.46
18,TAATTAAAATTAAGAAGTACATTTTACTTTTAATGC [XGTACX_site5120],7.61 ± 0.63
19,ATTATGCACCAACACACACACACACCCCTAAAAAAT [CACACA_site2568],11.4 ± 0.79
20,AGTAGCAAATATTAAGTGCATATTATATAATGTGTA [GTGCAC_site9546],9.04 ± 0.16
